From PubChem BioAssay
3T3 cytotox: cytotoxic compounds in NIH 3T3 cells; Potency, µM (series often up to 96.7 µM), inactives show top-dose activity change, negative = cytotoxicity, most hits filed as inhibitors; hit rate 4.3% among 94,000; NIH 3T3 viability, CellTiter-Glo ATP luminescence, 48-72 h; AID 1345082; also: nearly all actives have a fitted effect of over 55% in size
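First NIH 3T3 cells are plated at 400 cells/well; next compound is pinned in; then plates incubate 48 or 72 hr at 37 °C; finally CellTiter-Glo is added and luminescence read after 10 min.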
Luciferase inh: blocks purified firefly luciferase enzyme activity; hit rate 2.5% among 76,000; Potency, µM (highest dose often 115 µM), usual class: inhibitors; P08659; AID 1347043; purified P. pyralis luciferase, luminescence, biochemical; also: nearly all actives have a fitted effect of over 65% in size
Target sequence (P08659 whole entry, looked up): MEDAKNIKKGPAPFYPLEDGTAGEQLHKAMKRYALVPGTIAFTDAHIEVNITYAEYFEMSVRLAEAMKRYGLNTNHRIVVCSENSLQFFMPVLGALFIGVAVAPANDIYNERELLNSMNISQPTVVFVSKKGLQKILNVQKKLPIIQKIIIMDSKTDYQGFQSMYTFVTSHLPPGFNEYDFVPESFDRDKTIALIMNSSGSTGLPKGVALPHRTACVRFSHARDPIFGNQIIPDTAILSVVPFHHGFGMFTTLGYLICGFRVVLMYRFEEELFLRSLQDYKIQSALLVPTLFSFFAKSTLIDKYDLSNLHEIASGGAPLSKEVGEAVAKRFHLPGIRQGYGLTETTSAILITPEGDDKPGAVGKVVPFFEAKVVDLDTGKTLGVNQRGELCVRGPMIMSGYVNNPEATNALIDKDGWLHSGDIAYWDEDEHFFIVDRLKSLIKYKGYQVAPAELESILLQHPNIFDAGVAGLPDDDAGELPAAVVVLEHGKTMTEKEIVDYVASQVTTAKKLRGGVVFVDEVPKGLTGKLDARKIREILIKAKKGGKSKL
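Inhibitors were tested against purified firefly luciferase in a biochemical, low-substrate format (both substrates at 10uM) and luminescence measured with a CCD imager.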
NPR1 antag: antagonists of human natriuretic peptide receptor Npr1; HEK293 hNpr1 GloSensor cGMP, ANP-stimulated luminescence; Potency, µM (doses to about 46.3 µM), without a hit: at the highest dose activity change, negative = inhibition, hits mostly inhibitors; hit rate 1.6% among 76,000; calls by dose curve; also: nearly all actives have a fitted effect of over 60% in size
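HEK293 cells stably expressing human Npr1 and cGMP GloSensor pGS-40F, loaded 2 h with 2% GloSensor reagent, given compound 30 min at room temperature. Luminescence read before and 20 min after 0.1 nM hNppA.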
HEK293 tox: kills HEK 293 cells; Potency, µM (series often up to 115 µM), for inactives: top-dose activity change, negative = cytotoxicity, actives largely listed as inhibitors; HEK 293 viability, ATP luminescence (CellTiter-Glo), 48-72 h; AID 1345083; hit rate 6.6% among 94,000; also: nearly all actives have a fitted effect of over 60% in size
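Pintool-delivered compounds were incubated with HEK 293 cells (250 cells/well) at 37 degree Celsius for 48 or 72 hr. ATP-dependent luminescence (CellTiter-Glo) then reported remaining viable cells.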
Starred values were filed as active, the others as inactive; i = inactive; u = inconclusive; x = no result shown; ! = not active in a repeat; [ ] = another dose, or the depositor's remark. Hits are enriched below; roughly 11% of the tested compounds scored in any of these assays. Unless noted, calls follow the shape of the dose curve; as a rule, active = well fitted curve in the direction sought with a large enough effect; inconclusive = small, poorly fitted or top-dose-only effect, or another doubt; inactive = no such curve, though single readings can be large; an effect the other way counts as inactive or inconclusive. % is scaled to controls: 0 for no effect and ±100 for the full control effect; potency is read from the fitted curve at half-maximal effect.

SMILES	3T3 cytotox	Luciferase inh	NPR1 antag	HEK293 tox
Cc1ccc(-c2c(C(=O)NCCc3ccccc3)nc3sccn23)cc1	17.8µM*	x	x	44.7µM*
COc1ccc(CN2CC(Oc3ccccc3C(=O)NCc3ccccc3)C2)c(OC)c1	u	i	u	50.1µM*
Cc1cc(=O)n(CC(=O)NCCc2ccc(Cl)cc2)c(N2CCOCC2)n1	-12.0%	i	-2.7%	-26.6%
CC(C)(C)OCC1CN(Cc2ccccc2)[S+](=O)([O-])c2cccnc2O1 (stereo not drawn)	u	x	x	-30.4%[57.5 µM]
c1cncc(-c2ccnc(NCCCN3CCCc4ccccc43)n2)c1	22.4µM*	i	-18.1%	u
CCOc1nccn2c(-c3ccc(CN4CCN(C(C)=O)CC4)cc3)cnc12	u	u	-0.5%[70.6 µM]	-25.4%[172 µM]
CC(=O)NCCC1CCN(C(=O)Nc2ccc(C)c(F)c2)CC1	i	5.01µM*	-27.9%	3.4%
O=C(NCC1CCOCC1)c1cnc2n[nH]c(-c3ccccc3)c2n1	79.4µM*	i	3.8%[70.6 µM]	u
COC(=O)[C@@H]1Cc2c([nH]c3ccccc23)[C@H]2C[C@@H](N3CCOCC3)C[C@@H](c3ccccc3)N21	u	i	-8.7%	u
Cc1ccc(-c2cc3c(=O)n(CCNC(=O)c4ccccc4F)ccn3n2)cc1C	-20.9%	2µM*	5.0%	u
c1cc(-c2cc3c(ccn3Cc3ccncc3)c(N3CCOCC3)n2)c2cc[nH]c2c1	35.5µM*	i	-16.1%[70.6 µM]	31.6µM*
Cn1ncc2c(C(=O)NCc3ccc(F)c(F)c3)cc(C(C)(C)C)nc21	u	x	x	56.2µM*
CCCC(C)C(=O)N1CCc2[nH]nc(C(=O)NCCCc3ccccc3)c2C1 (stereo not drawn)	39.8µM*	x	x	35.5µM*
Cc1nn2c(c1-c1ccccc1C(C)C)N([S+](=O)([O-])c1ccc(C(C)C)cc1)CCC2	22.4µM*	i	u	39.8µM*
O=C1NCCCCCN(Cc2cn[nH]c2-c2cccs2)[C@H]2CCC[C@@H]12	-29.0%	i	1.4%	-9.0%
Cc1cccc(-c2ccc(CN)cc2)c1	31.6µM*	x	x	63.1µM*
Cn1nccc1C(=O)N1CCC2(CC1)CC(N(Cc1ccccc1)C1CC1)CCO2 (stereo not drawn)	-6.5%	i	-16.6%	u
CCC(=O)N1CCc2sc(C(=O)NC3CCN(Cc4ccccc4)CC3)cc2C1	-24.3%	i	-20.4%	u
COCCOCC(=O)N1CC2CC(C1)[C@H]1CCCC(=O)N1C2 (stereo partly drawn)	i	i	2.0%	4.9%
O=c1cc(N2CCOCC2)oc2c(NC3CCOCC3)nccc12	31.6µM*	i	0.8%[70.6 µM]	-23.8%[172 µM]
O=C(c1ccc(Br)o1)N1CCCN(c2cc(-c3ccc(Cl)cc3)[nH]n2)CC1	39.8µM*	i	u	u
CCCCOc1ccc(-c2nc(C3CC(=O)N(c4ccc(OC)cc4)C3)no2)cc1 (stereo not drawn)	-7.3%	i	5.8%	-0.5%
Cc1ccccc1N1CCN(C(=O)c2ccc3c(c2)N(C)C2CCCCCN2C3=O)CC1 (stereo not drawn)	u	i	0.4%	44.7µM*
CCOc1ccc(C(=O)Nc2ccc(-c3nnc4n3CCCC4)cc2)cc1	-23.8%	i	-1.2%	u
CN1C(=O)CS(=O)(=O)C12CCN(C(=O)CC(C)(C)C)CC2	3.3%	i	1.8%	i
SMILES	3T3 cytotox	Luciferase inh	NPR1 antag	HEK293 tox
O=C(C1CCN(c2nc(-c3ccccc3)nc3c2CCC3)CC1)N1CCNCC1	u	i	9.9%	u
O=C(NCCn1cccc1-c1nc(-c2ccccc2)no1)c1ccc(F)c(Cl)c1	u	i	-13.7%	44.7µM*
O=[S+]([O-])(NC1CCCN(c2ccc3nnc(C4CC4)n3n2)C1)c1cccc(C(F)(F)F)c1 (stereo not drawn)	5.62µM*	x	x	u
O=C(c1ccccc1)N1CCC2(C1)C(=NC1CCCCC1)NC(=O)N2c1cccnc1 (stereo not drawn)	i	x	x	i
O=c1c2nc(-c3ccccc3)ccc2ncn1-c1ccc(F)cc1F	28.2µM*	i	6.8%[70.6 µM]	u
Cc1nn(C)c(C)c1S(=O)(=O)N1CCCC(Cn2c(C3CC3)nc3cccnc32)C1 (stereo not drawn)	u	i	-1.1%	1.2%
COc1cccc(-c2ncc3c(n2)OCCN(CC2CC2)C3=O)c1OC	89.1µM*	i	2.8%[70.6 µM]	-26.9%[172 µM]
O=C(NCCCc1ccccc1)C1CN(Cc2ccccc2)C(=O)N1 (stereo not drawn)	-22.7%[138 µM]	i	-5.6%[70.6 µM]	-20.6%[172 µM]
N#Cc1ccc(C(=O)N2CCN(C(=O)c3nnn4c3COC(c3ccc(Cl)cc3)C4)CC2)cc1 (stereo not drawn)	-6.6%	i	-17.1%	-20.8%
O=C1COCC2(CN(c3ccccc3)C2)CN1c1ccc(OC(F)(F)F)cc1	89.1µM*	i	-10.7%[70.6 µM]	89.1µM*
N#Cc1cccc(CN2Cc3[nH]cnc3C[C@H]2c2nc(-c3ccccc3)no2)c1	u	63.1µM*	-10.9%[70.6 µM]	89.1µM*
C#CCNC(=O)c1nc(-c2cccc(C(F)(F)F)c2)c2ccccn12	u	i	-23.7%[70.6 µM]	50.1µM*
Cc1cc(C2CC(C(=O)NCCc3ccccc3)CN(C(=O)NC(C)C)C2)ccc1F (stereo not drawn)	u	i	3.5%	39.8µM*
Cn1nc(C2CCCC2)cc1NC(=O)c1ccc(Cl)nc1	-12.8%[138 µM]	x	x	u
COc1ccc(C(=O)N[C@@H]2CN(Cc3ccccc3)C[C@H]2CN(C)C)cc1	u	x	x	5.62µM*
CCc1nc2c(c(-c3ccc(Cl)cc3)n1)CN(S(=O)(=O)c1ccccc1)CC2	20µM*!	i	2.4%	4.6%
O=C(NC1CCCCC1)N[C@H]1CO[C@H]2[C@@H]1OC[C@@H]2n1nnnc1-c1ccc2c(c1)OCO2	-20.0%	i	2.2%	-22.1%
OCc1cccc(-c2ccc3ncc(Nc4cccc(F)c4)n3n2)c1	28.2µM*	i	-24.3%[70.6 µM]	56.2µM*
Cc1cccc(N2Cc3c(NCCCc4ccccc4)ncnc3N(C)CC2=O)c1	44.7µM*	x	x	u
O=C(N[C@H]1CO[C@H]2[C@@H]1OC[C@@H]2n1nnnc1-c1ccc2c(c1)OCO2)c1ccccc1	u	i	u	79.4µM*
O=C(NCc1ccccc1F)c1nc2sccn2c1-c1ccc(C(F)(F)F)cc1	u	x	x	31.6µM*
O=C(c1ccno1)N1CCOC[C@H](Oc2ccc(C(F)(F)F)cc2)C1	-7.4%[138 µM]	i	-2.0%[70.6 µM]	-18.0%[172 µM]
Cn1ncc2c(C(=O)NCC(F)(F)F)cc(-c3cccc(C(F)(F)F)c3)nc21	-15.3%	x	x	-19.2%
COc1ccc(-n2nc(C3CCN([S+](=O)([O-])c4ccc(C)cc4)CC3)[nH]c2=O)cc1	1.0%	i	14.1%	i
COc1ccc2nc(C[C@@H]3C[C@@H](C(C)C)[C@H](CN)C=C3C)[nH]c2c1	70.8µM*	i	0.9%[70.6 µM]	u
Cc1ccc(-c2c(C(=O)NCc3ccccc3F)nc3sccn23)cc1	-10.3%	x	x	-5.3%
O=C(c1cccc(F)c1)N1CCN(c2cc(-c3cccs3)[nH]n2)CC1	u	i	u	u
O=C(Nc1ccc(-c2nnc3n2CCCC3)cc1)c1nccc2ccccc12	u	i	-1.6%	-4.1%
